MITF inhib: inhibitors of MITF. 37,000 compounds, 0.28% hits. inhibition, % (test concentration not listed). TRPM1 promoter luciferase, luminescence, 24 h; in the data active = inhibition above about 85%; inconclusive = no clear call, values can overlap the other calls; inactive = below about 68%;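 note: human melanocyte line stably carrying TRPM1 promoter luciferase reporter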
Hedgehog inh: blocks Sonic Hedgehog signaling; Shh-LIGHT2 Gli-luciferase reporter, 30 h; inhibition, % (test concentration not listed); 22,000 compounds, 2.1% hits;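 active = mean inhibition across valid replicates above about 65%, limit read from the data; inconclusive = mean under the limit, yet half or more replicates past it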;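 note: pathway switched on by Shh-conditioned medium diluted 1 in 25 in low serum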
PD-1 reverse act: activators reversing PD-1 mediated T-cell inhibition; primary human CD4 T cells, PD-L1 beads, CellTiter-Glo 96 h; activation, % (test concentration not listed); 29,000 tested, under 10 active; AID 2316; call rule not given here;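 note: 0% = median vehicle wells and 100% = positive control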
NOMO-1 viab: STK33 inhibitor candidate reducing NOMO-1 cell viability; NOMO-1 AML viability, CellTiter-Glo luminescence, 72 h; inhibition, % (concentration not given with the values); 37,000 compounds, 7.5% hits; in the data active = inhibition above about 80%; inconclusive = no clear call, values can overlap the other calls
* marks the source's active call; other numbers are inactive results; u = inconclusive; x = no result given. Shown are actives, neighbours in structure and some others; about 8.1% of the full set was active somewhere.

SMILES	MITF inhib	Hedgehog inh	PD-1 reverse act	NOMO-1 viab
C[C@@H]1CN([C@@H](C)CO)C(=O)c2cc(NC(=O)Nc3ccc4c(c3)OCO4)ccc2O[C@H]1CN(C)Cc1ccc(C(=O)Nc2ccccc2N)cc1	2	x	-1	58
C[C@H](CO)N1C[C@H](C)[C@H](CN(C)Cc2ccc(C(=O)Nc3ccccc3N)cc2)Oc2ccc(NC(=O)NC3CCCCC3)cc2C1=O	-23	x	0	98*
CS(=O)(=O)CCC(C(=O)Nc1cccc2ncccc12)N1C(=O)c2cc(Cl)c(Cl)cc2C1=O (centres undefined)	-9	x	1	13
CCN(CC(=O)Nc1cccc(Cl)c1)S(=O)(=O)c1ccc(Br)cc1	10	x	x	11
Cc1ccc(-c2nc3ccccc3o2)cc1NC(=O)COc1c(C)cc(Cl)cc1Cl	-33	x	2	41
C[C@@H]1CN([C@@H](C)CO)C(=O)c2cccc(NC(=O)Nc3ccc(F)cc3)c2O[C@@H]1CN(C)Cc1ccc(C(F)(F)F)cc1	5	35	-3	88*
Cc1ccc(S(=O)(=O)Nc2ccc3c(c2)C(=O)N([C@H](C)CO)C[C@@H](C)[C@H](CN(C)Cc2ccc(Cl)c(Cl)c2)O3)cc1	19	x	0	104*
COc1cc(OC)c2c(=O)c(O)c(-c3ccc(OC)c(OC)c3)oc2c1	-13	43	x	102*
C[n+]1cc(C(=O)NCCC[N+]2(C)CCCC2)ccc1/C=N/O	-10	-10	0	34
CC(C)(C)c1ccc2cc(C#N)c(C#N)cc2c1	5	-23	0	140*
C[C@@H]1CN([C@@H](C)CO)C(=O)c2cccc(NC(=O)Nc3ccc(C(F)(F)F)cc3)c2O[C@@H]1CN(C)Cc1ccc(C(=O)O)cc1	-7	-16	1	-12
O=C(NCCCn1ccnc1)c1nn2c(C(F)(F)F)cc(-c3cccs3)nc2c1Br	-8	x	x	29
C[C@@H]1CN([C@H](C)CO)C(=O)c2cccc(NC(=O)Nc3ccc(C(F)(F)F)cc3)c2O[C@H]1CN(C)C(=O)Nc1ccc2c(c1)OCO2	40	-1	-6	116*
O=C(O[C@H]1[C@H](Oc2ccccc2COC(=O)C2(O)C=CCCC2=O)O[C@H](CO)[C@@H](O)[C@@H]1O)c1ccccc1 (some centres undefined)	31	53	-4	121*
C[C@H]1CN([C@@H](C)CO)C(=O)c2cc(NC(=O)NC3CCCCC3)ccc2O[C@H]1CN(C)Cc1ccc(C(=O)Nc2ccccc2N)cc1	4	x	-2	59
O=C(c1ccc([N+](=O)[O-])cc1)n1nc(-c2ccc(Cl)cc2)nc1NCc1ccco1	4	x	-4	u
C=C1C(=O)O[C@@H]2/C=C(/C)CC/C=C(/C(=O)O)C[C@@H](OC(=O)/C(C)=C/C)C12 (some centres undefined)	-30	-29	0	38
C[C@@H]1CCCCO[C@@H](CN(C)C)[C@@H](C)CN([C@H](C)CO)C(=O)c2cc(NC(=O)c3ccccc3)ccc2O1	0	-4	x	123*
O=C(Oc1ccc(S(=O)(=O)c2ccc(OC(=O)c3cccs3)cc2)cc1)c1cccs1	11	-2	0	29
C[C@@H]1CCCCO[C@@H](CN(C)CC2CCCCC2)[C@@H](C)CN([C@H](C)CO)C(=O)c2cc(NC(=O)Nc3ccccc3)ccc2O1	19	20	0	122*
CCOC(=O)c1c(/N=C/c2ccccc2O)sc(C)c1C	-7	x	0	23
C[C@H]1CN([C@@H](C)CO)C(=O)Cc2cc(NC(=O)Nc3ccc(C(F)(F)F)cc3)ccc2O[C@@H]1CN(C)Cc1ccc(Cl)c(Cl)c1	9	-8	x	22
O=C(CSc1nc(O)cc(=O)n1-c1ccccc1)N1CCc2ccccc21	-4	x	0	-17
C=CC(C)(O)CC/C=C(\C)C(=O)OC1C(CO)OC(OC2OC=CC3(O)C(OC(=O)C4=COC(OC5OC(CO)C(O)C(O)C5O)C5C(C)CCC45)C4OC4(C)C23)C(O)C1O (centres undefined)	x	25	x	x
C[C@@H]1CN([C@H](C)CO)C(=O)Cc2cc(NC(=O)Cc3cn(C)c4ccccc34)ccc2O[C@H]1CN(C)C(=O)Nc1ccc(C(F)(F)F)cc1	22	83*	-2	25
SMILES	MITF inhib	Hedgehog inh	PD-1 reverse act	NOMO-1 viab
C[C@H](CO)N1C[C@H](C)[C@@H](CN(C)CC2CC2)Oc2c(NC(=O)Nc3ccc(C(F)(F)F)cc3)cccc2C1=O	-7	0	-2	99*
COc1ccccc1CC(=O)Nc1ccc(-c2nc3ccccc3[nH]2)cc1	72	x	-6	135*
O=C(CCSc1nc2ccccc2s1)Nc1ccccc1Cl	86*	x	x	27
COc1ccc(S(=O)(=O)Nc2ccc3c(c2)C(=O)N([C@H](C)CO)C[C@@H](C)[C@H](CN(C)Cc2ccc(Cl)c(Cl)c2)O3)cc1	4	x	1	50
COC(=O)CNS(=O)(=O)c1ccccc1[N+](=O)[O-]	5	x	x	112*
Cc1ccc2ccc(C(Nc3ccccn3)c3ccccc3Cl)c(O)c2n1 (centres undefined)	54	x	-11	106*
C[C@@H]1CN([C@H](C)CO)C(=O)c2cc(NC(=O)Nc3ccc(C(F)(F)F)cc3)ccc2O[C@H]1CN(C)CC1CCCCC1	-6	x	2	103*
COc1ccc(C(=O)N2c3ccccc3CCc3ccccc32)cc1	25	-59	-2	104*
Nc1ccc(C(=O)N2CCOCC2)cc1	10	-18	-1	8
O=C(CC1(O)C(=O)N(Cc2ccc(Cl)cc2)c2ccccc21)c1cc2ccccc2oc1=O (centres undefined)	11	x	-3	120*
C[C@H]1CN([C@@H](C)CO)C(=O)Cc2cc(NC(=O)CCC(F)(F)F)ccc2O[C@H]1CN(C)Cc1ccc(C(=O)Nc2ccccc2N)cc1	15	x	-5	139*
O=C(CCC(=O)c1ccc(Oc2ccccc2)cc1)Nc1cccnc1	9	x	1	23
COc1ccc(N(CN2C(=O)c3ccccc3C2=O)C(=O)c2ccccc2)cc1	-1	x	0	32
Cc1ccc(NC(=O)CN(c2cccc(F)c2)S(C)(=O)=O)cc1	-14	x	-1	21
CCN1C(=O)C=CC1=O	-7	-46	4	98*
O=C(COc1ccc(Br)cc1)NCCN1CCOCC1	-13	x	1	24
O=C(Nc1ccccc1C(=O)O)c1ccc(Br)c(S(=O)(=O)N2CCOCC2)c1	2	x	x	-15
